# Tests used:
# Assay in all cases: DAPPL (digital affinity profiling via proximity ligation, sequencing); 10 mM Tris-HCl pH 7.5, 50 mM NaCl, 1 mM DTT, 4% glycerol, room temperature, 30 min; GST-TFs on glutathione beads, 16-mer random dsDNA library, 0.1% formaldehyde crosslink after washing; high values mean tight binding
# Conditions in all cases: protein: recombinant; tags: N-terminal GST; dsDNA, one strand shown
# FLI1 = target: T1, FLI1 (Homo sapiens, UniProt Q01543 1-452)
# T1 sequence: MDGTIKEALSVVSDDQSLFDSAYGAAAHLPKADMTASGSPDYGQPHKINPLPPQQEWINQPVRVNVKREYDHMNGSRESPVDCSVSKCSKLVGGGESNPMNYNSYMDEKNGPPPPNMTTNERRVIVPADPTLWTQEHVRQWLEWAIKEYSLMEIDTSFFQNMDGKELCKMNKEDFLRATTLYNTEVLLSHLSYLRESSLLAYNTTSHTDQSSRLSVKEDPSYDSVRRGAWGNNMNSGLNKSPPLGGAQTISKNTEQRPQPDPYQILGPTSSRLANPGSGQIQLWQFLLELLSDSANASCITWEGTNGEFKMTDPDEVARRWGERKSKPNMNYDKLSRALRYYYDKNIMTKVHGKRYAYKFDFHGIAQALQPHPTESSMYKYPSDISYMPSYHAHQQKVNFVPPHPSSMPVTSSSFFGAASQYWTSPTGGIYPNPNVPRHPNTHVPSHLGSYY
# Procedure, shortened: (§1)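 Binding signal is defined as a hexamer's read frequency for one factor over its frequency for the tag-only sample. To obtain reads, GST-fused human transcription factors were expressed in yeast, captured on glutathione beads, barcoded with DNA and pooled with that sample. Pools met 200 nmole of a 16-mer random double-stranded DNA library in Tris/NaCl/DTT/glycerol buffer for 30 min at room temperature before washing, 0.1% formaldehyde crosslinking, proximity ligation (BsaI/T4 ligase, 1 h, 37 °C), PCR and Illumina NextSeq500 sequencing.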
# ELK1 = target: T2, ELK1 (Homo sapiens, UniProt P19419 1-428)
# T2 sequence: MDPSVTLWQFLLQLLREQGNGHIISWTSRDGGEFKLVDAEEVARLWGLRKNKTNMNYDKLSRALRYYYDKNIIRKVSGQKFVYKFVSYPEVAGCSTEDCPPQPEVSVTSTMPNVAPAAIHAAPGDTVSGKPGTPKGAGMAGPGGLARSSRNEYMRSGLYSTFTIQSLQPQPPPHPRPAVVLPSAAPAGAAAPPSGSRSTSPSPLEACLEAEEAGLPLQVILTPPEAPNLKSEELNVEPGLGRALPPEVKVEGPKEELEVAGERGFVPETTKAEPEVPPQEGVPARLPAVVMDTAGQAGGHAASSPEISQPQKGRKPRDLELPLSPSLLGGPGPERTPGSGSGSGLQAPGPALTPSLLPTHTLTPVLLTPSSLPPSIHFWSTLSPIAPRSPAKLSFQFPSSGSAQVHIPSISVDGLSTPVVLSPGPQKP
# Procedure, shortened: as §1
# GABPA = target: T3, GABPA (Homo sapiens, UniProt Q06546 1-454)
# T3 sequence: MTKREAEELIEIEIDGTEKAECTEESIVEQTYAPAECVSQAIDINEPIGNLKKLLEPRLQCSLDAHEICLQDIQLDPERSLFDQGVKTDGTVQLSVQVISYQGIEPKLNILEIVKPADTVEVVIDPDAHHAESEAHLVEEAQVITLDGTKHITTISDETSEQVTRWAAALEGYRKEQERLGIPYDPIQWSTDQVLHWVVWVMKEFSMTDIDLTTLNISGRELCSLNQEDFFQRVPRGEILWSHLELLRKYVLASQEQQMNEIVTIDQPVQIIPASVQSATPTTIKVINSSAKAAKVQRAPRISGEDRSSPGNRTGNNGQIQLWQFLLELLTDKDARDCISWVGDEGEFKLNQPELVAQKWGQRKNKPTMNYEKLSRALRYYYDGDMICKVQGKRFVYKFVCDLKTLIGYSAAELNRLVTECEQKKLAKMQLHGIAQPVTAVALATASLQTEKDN
# Procedure, shortened: as §1
# ERG = target: T4, ERG (Homo sapiens, UniProt P11308 1-479)
# T4 sequence: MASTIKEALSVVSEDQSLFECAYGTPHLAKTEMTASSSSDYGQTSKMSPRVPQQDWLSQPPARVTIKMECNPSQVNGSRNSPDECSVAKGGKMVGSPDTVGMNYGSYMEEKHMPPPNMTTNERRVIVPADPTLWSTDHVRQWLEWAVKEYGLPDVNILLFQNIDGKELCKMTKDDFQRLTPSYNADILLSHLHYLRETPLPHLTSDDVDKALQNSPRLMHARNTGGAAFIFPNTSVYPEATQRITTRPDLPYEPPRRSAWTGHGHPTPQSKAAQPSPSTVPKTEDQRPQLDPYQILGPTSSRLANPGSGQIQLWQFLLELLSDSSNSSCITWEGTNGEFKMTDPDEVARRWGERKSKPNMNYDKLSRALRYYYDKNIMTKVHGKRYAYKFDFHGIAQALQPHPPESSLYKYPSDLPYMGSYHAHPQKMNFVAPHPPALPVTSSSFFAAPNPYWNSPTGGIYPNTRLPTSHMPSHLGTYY
# Procedure, shortened: as §1
# ELF1 = ELF1 (Homo sapiens, UniProt P32519 1-619)
# Procedure, shortened: as §1
# EHF = target: T5, EHF (Homo sapiens, UniProt Q9NZC4 1-300)
# T5 sequence: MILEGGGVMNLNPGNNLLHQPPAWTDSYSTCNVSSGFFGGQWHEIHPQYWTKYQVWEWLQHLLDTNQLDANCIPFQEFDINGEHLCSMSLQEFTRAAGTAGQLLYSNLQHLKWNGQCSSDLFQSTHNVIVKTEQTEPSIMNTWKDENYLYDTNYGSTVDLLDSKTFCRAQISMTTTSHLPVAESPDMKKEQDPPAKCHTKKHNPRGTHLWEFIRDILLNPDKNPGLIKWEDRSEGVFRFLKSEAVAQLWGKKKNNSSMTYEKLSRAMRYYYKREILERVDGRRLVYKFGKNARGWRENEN
# Procedure, shortened: as §1
# SPI1 = SPI1 (Homo sapiens, UniProt P17947 1-270)
# Procedure, shortened: as §1
# SPIB = SPIB (Homo sapiens, UniProt Q01892 1-262)
# Procedure, shortened: as §1
# ELK3 = target: T6, ELK3 (Homo sapiens, UniProt P41970 1-407)
# T6 sequence: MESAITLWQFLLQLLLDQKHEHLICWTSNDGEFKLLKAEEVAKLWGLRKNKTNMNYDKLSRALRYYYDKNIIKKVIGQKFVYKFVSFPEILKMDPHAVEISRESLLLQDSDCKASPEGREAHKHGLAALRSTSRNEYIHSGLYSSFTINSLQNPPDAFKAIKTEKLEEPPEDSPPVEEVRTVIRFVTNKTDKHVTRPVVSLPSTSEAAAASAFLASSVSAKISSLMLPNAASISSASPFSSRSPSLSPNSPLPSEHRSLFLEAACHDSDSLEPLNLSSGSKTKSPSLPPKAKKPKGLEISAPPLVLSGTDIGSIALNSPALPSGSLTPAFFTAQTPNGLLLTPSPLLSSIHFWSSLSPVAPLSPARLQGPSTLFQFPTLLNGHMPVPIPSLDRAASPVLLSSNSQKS
# Procedure, shortened: as §1
# Sequence of SPIB (Q01892 whole entry): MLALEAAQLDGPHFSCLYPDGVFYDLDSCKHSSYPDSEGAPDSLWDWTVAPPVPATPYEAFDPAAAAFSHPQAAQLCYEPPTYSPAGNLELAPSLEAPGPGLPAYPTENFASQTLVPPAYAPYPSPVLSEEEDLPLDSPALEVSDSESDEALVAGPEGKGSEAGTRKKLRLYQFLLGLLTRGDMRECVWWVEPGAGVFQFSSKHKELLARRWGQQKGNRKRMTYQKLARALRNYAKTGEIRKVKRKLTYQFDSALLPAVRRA
# Sequence of ELF1 (P32519 whole entry): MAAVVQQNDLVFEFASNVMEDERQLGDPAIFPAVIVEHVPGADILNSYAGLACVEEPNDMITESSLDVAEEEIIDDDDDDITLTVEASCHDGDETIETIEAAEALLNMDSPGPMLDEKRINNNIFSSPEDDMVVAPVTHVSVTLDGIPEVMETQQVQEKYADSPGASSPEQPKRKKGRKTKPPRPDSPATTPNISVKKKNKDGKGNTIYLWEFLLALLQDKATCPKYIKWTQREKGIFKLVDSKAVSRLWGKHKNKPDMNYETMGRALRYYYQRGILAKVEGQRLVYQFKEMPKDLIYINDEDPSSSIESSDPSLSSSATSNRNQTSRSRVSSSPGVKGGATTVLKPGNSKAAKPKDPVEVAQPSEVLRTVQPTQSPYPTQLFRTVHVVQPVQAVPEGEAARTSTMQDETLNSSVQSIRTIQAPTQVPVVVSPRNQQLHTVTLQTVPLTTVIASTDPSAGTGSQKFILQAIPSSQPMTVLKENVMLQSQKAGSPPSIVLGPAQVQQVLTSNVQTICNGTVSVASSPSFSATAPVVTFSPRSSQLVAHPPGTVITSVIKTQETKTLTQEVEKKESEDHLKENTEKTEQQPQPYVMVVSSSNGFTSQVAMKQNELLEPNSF
sequence,measurement,setting,value
TTTTTC,binding signal,FLI1,"1.21 fold enrichment (6-mer frequency, TF over GST control)"
same,binding signal,ELK1,"1.15 fold enrichment (6-mer frequency, TF over GST control)"
same,binding signal,GABPA,"1.32 fold enrichment (6-mer frequency, TF over GST control)"
same,binding signal,ERG,"1.14 fold enrichment (6-mer frequency, TF over GST control)"
same,binding signal,ELF1,"1.22 fold enrichment (6-mer frequency, TF over GST control)"
same,binding signal,EHF,"1.23 fold enrichment (6-mer frequency, TF over GST control)"
same,binding signal,SPI1,"1.33 fold enrichment (6-mer frequency, TF over GST control)"
same,binding signal,SPIB,"1.14 fold enrichment (6-mer frequency, TF over GST control)"
same,binding signal,ELK3,"1.39 fold enrichment (6-mer frequency, TF over GST control)"

# Reference: PMC7862700, “An all-to-all approach to the identification of sequence-specific readers for epigenetic DNA modifications on cytosine”
